# Reference: ChEMBL document CHEMBL3988442, “University of Dundee, Small-Polar-MMV Screening Library” (2021)
# The whole screen tested about 48,000 compounds, of which about 13,000 (27%) showed an effect of 50% or more. The list shows a part of the results.
# Test system: Wolbachia pipientis
# Test: Anti-Wolbachia Cell-Based Screen
# Format: functional
# Set-up: scale not given: in the data most compounds retested in dose-response had high values
# Conditions: 5 µM
row,SMILES,Percent Effect [%]
1,Cc1nc(C(=O)N(C)C2CC(=O)N(Cc3ccccc3)C2=O)cs1 (centres undefined),-12.75
2,O=C1O[C@@H]2CN(Cc3ccccc3F)C[C@@H]2N1CCCN1CCOCC1,2.415
3,CC(=O)N[C@H](C)c1c(-c2ccc(Cl)cc2)noc1C(=O)O,-1.378
4,COc1ccc(C)cc1CN(Cc1ncc(C)o1)C1CCN(C)C1 (centres undefined),18.81
5,CC(C)(C)OC(=O)NC1(c2noc(-c3ccco3)n2)CCC1,-13.08
6,COc1cccc(C(=O)N2CCN(C(=O)CCn3ccnc3)CC2)c1,-2.961
7,Cc1sc(Br)cc1S(=O)(=O)NCc1ccccn1,-26.2
8,COc1cccc([C@H]2CN(C(=O)c3noc4c3CCCC4)C[C@@H]2N)c1,-1.914
9,CN(Cc1ccc(Cl)s1)C(=O)Cn1nc(-c2ccc(F)cc2)oc1=O,-64
10,NC(=O)c1ccc(OCC(=O)N2CCCC(n3cccn3)C2)cc1 (centres undefined),-3.222
11,Cc1noc(C2(C)CCN(C(=O)C(C)C)CC2)n1,126.4
12,Cc1cc(C2CCCN(C(=O)c3ccc(OCC4CC4)nc3)C2)n[nH]1 (centres undefined),-13.31
13,O=C(Cc1ccccc1)N1CCC2(CC1)CC(Nc1cnccn1)CO2 (centres undefined),117.3
14,CC(CCc1ccc(O)cc1)NC1CCN(S(C)(=O)=O)CC1 (centres undefined),7.002
15,C[C@]1(O)CCN(Cc2c[nH]cn2)C[C@@H]1Oc1cccc(F)c1,125.6
16,COc1ccccc1CNC1(CCO)CCOCC1,8.279
17,O=C(CN1CCCc2c(F)cc(Br)cc21)N1CCN(C(=O)C2CC2)CC1,3.977
18,O=C(O)C(F)(F)F.O=C(O)C(F)(F)F.O=C(c1ccncc1)N1CCCC2(CCN(c3cccnc3)C2=O)C1 (centres undefined),-3.414
19,CCn1cnnc1CNC(=O)N1CCN(Cc2ccsc2)CC1,120.4
20,CC(C)c1cnc(CN(C)C2CCN(CCn3cc(C#N)cn3)C2)o1 (centres undefined),95.34
21,COc1cccc2c1OCC(C(=O)N1CCN(S(C)(=O)=O)CC1)C2 (centres undefined),0.5994
22,NS(=O)(=O)c1cc(C(=O)N2CCCC(n3ccnc3)C2)cs1 (centres undefined),104.4
23,COc1ccccc1C(=O)N1CC(=O)N(CC2CC2)CC(O)C1 (centres undefined),108.3
24,O=C(O)C(F)(F)F.O=C(O)C(F)(F)F.O=C(c1cccnc1)N1CCn2nnc(COc3cccnc3)c2C1,-17.53
25,CCC(C)NC(=O)c1ccc(CNC(=O)CCC(C)C)cc1 (centres undefined),19.34

row,SMILES,Percent Effect [%]
1,CCc1ccc(CCC(=O)N2CCC(=O)Nc3cccnc32)cc1,-4.556
2,CCN(C(=O)c1ccc2nncn2c1)C(C)Cc1ccc(OC)cc1 (centres undefined),0.4912
3,Cn1cc(Cl)cc1C(=O)N1CCN(Cc2ccsc2)CC1,-5.701
4,CCN(CCCNC(=O)c1cc2cccc(F)c2o1)S(C)(=O)=O,13.88
5,OCC(O)CSCc1cn(-c2ccc(F)c(Cl)c2)nn1 (centres undefined),1.714
6,Cc1ccccc1C(=O)N1CCCn2cnc(CN3CCCC3=O)c2C1,104.2
7,COC(=O)N1CCCN(C(=O)c2cccc3cccnc23)CC1,-4.967
8,CC(=O)c1cc(CC(=O)NCc2ccc(F)cc2)cs1,-15.8
9,Cc1ccc(CN2CCCC3(CCCCN3S(C)(=O)=O)C2)s1.O=C(O)C(F)(F)F (centres undefined),-28.3
10,Cc1ccc(CNCCC(O)(c2nccn2C)C(F)(F)F)o1 (centres undefined),-16.77
11,Cc1nc(-c2ccccc2C(=O)O)cc(C2CCN(C(C)C)C2)n1 (centres undefined),107.2
12,Cc1nn(C)c(C)c1C1CCCN1CC(=O)NCc1ccccn1 (centres undefined),103.7
13,CCn1nc2c(cc1=O)CN(Cc1nc(N)c3ccccc3n1)CC2,12.33
14,CC(C)Cc1noc(CN(C)C(=O)CCNC(=O)c2ccccc2F)n1,-3.806
15,Cc1nc2n(n1)CC(NCc1nc(C)c(C)o1)CC2 (centres undefined),-8.158
16,CN(C)c1ccccc1C(=O)N1CCCC(c2cccc(C(=O)O)c2)C1 (centres undefined),94.85
17,CCC(Oc1ccc(N(C)S(C)(=O)=O)cc1)C(=O)N(C)C (centres undefined),-17.11
18,CCSCC(C)NCc1ccccc1-n1ccnc1 (centres undefined),26.03
19,Cc1ccc2oc(CNC(C)c3nnc4n3CCCC4)cc2c1 (centres undefined),-13.95
20,CC(=O)c1sc(C(NC(=O)c2ccccc2)C2CC2)nc1C (centres undefined),5.718
21,COCCN1CCC(CN(CC2CCCO2)C(=O)CCNC(C)=O)CC1 (centres undefined),-5.608
22,O=C(c1cccc2c1OCCO2)N1CCCC(n2ccnc2)C1 (centres undefined),-8.704
23,CCc1ccc(C(=O)N2CCCN(Cc3csc(CC)n3)CC2)o1,-14.26
24,CC(C)N1CCC(CC(=O)NC[C@H]2CCc3ccccc3O2)CC1,10.1
